Measured values published in PubChem BioAssay AID1159580 (chemical genetic matrix, 2015).
Hit rate of the full screen: of about 5,500 compounds, about 2,000 (36%) were called active. About 18% were inconclusive and are not listed. Rule as the data show it: active = normalized growth mostly below about 0.91 (no sharp cut-off); inconclusive = no clear call, values can overlap the other calls; inactive = mostly above about 0.92. Some of the results follow.

Assay: chemical genetic growth profiling, strain panel (AID 1159580);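 also: tested at 20 µM; growth read once vehicle control cultures reached saturation at 30 °C; 1 = growth at the plate median or of vehicle wells; lower values mean less growth of the strain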
Conditions: S. cerevisiae deletion strains, growth OD

Measured: normalized growth

COc1ccc(-c2cc(=O)c3c(O)c(OC)c(OC)c(OC)c3o2)cc1
inactive: locus YAL021C, strain ccr4, active compounds read low 0.987 | locus YAL026C, strain drs2, active compounds read low 0.988 | locus YAL030W, strain snc1, active compounds read low 1 | locus YBL061C, strain skt5, active compounds read low 0.99 | locus YBR009C, strain hhf1, active compounds read low 0.995 | locus YBR023C, strain chs3, active compounds read low 0.993 | locus YBR171W, strain sec66, active compounds read low 0.999 | locus YBR231C, strain swc5, active compounds read low 0.986 | locus YBR279W, strain paf1, active compounds read low 0.999 | locus YCL011C, strain gbp2, active compounds read low 0.987 | locus YCL016C, strain dcc1, active compounds read low 0.968 | locus YCL069W, strain vba3, active compounds read low 0.983 | locus YCR088W, strain abp1, active compounds read low 0.996 | locus YDL005C, strain med2, active compounds read low 0.986 | locus YDL040C, strain nat1, active compounds read low 0.993 | locus YDR001C, strain nth1, active compounds read low 0.992 | locus YDR069C, strain doa4, active compounds read low 0.976 | locus YDR137W, strain rgp1, active compounds read low 1 | locus YDR159W, strain sac3, active compounds read low 1 | locus YDR195W, strain ref2 0.953 | locus YDR297W, strain sur2, active compounds read low 0.987 | locus YDR334W, strain swr1, active compounds read low 0.977 | locus YDR335W, strain msn5, active compounds read low 0.995 | locus YDR392W, strain spt3, active compounds read low 0.991 | locus YEL003W, strain gim4, active compounds read low 0.984 | locus YEL037C, strain rad23, active compounds read low 0.992 | locus YEL061C, strain CIN8 (second series), active compounds read low 0.998 | locus YER015W, strain faa2, active compounds read low 0.989 | locus YER016W, strain bim1, active compounds read low 0.998 | locus YER111C, strain swi4, active compounds read low 0.997 | locus YER155C, strain BEM2 (second series), active compounds read low 0.978 | locus YFR010W, strain ubp6, active compounds read low 1 | locus YGL167C, strain pmr1, active compounds read low 0.995 | locus YGL173C, strain kem1, active compounds read low 1.02 | locus YGL227W, strain vid30, active compounds read low 1 | locus YGL240W, strain doc1, active compounds read low 1 | locus YGL253W, strain hxk2, active compounds read low 1 | locus YHR013C, strain ard1, active compounds read low 0.971 | locus YHR027C, strain rpn1, active compounds read low 0.964 | locus YHR142W, strain chs7, active compounds read low 0.986 | locus YJL092W, strain hpr5, active compounds read low 0.99 | locus YJL095W, strain BCK1 (second series), active compounds read low 1 | locus YJL115W, strain asf1, active compounds read low 0.979 | locus YJL129C, strain trk1, active compounds read low 0.979 | locus YJL154C, strain vps35, active compounds read low 0.988 | locus YJL164C, strain tpk1, active compounds read low 1.01 | locus YJL166W, strain qcr8, active compounds read low 0.998 | locus YJL187C, strain SWE1, active compounds read low 0.995 | locus YKL160W, strain elf1, active compounds read low 0.972 | locus YKR026C, strain gcn3, active compounds read low 1.01 | locus YKR091W, strain srl3, active compounds read low 0.994 | locus YLL001W, strain dnm1, active compounds read low 0.999 | locus YLL026W, active compounds read low 0.983 | locus YLL041C, strain sdh2, active compounds read low 0.982 | locus YLR027C, strain aat2, active compounds read low 0.991 | locus YLR221C, strain rsa3, active compounds read low 0.992 | locus YLR258W, strain gsy2, active compounds read low 0.982 | locus YLR262C, strain YPT6 (second series), active compounds read low 1 | locus YLR320W, strain mms22, active compounds read low 1 | locus YLR342W, strain FKS1, active compounds read low 0.99 | locus YLR357W, strain rsc2, active compounds read low 0.97 | locus YLR370C, strain arc18, active compounds read low 0.983 | locus YLR384C, strain iki3, active compounds read low 0.99 | locus YML120C, strain ndi1, active compounds read low 0.992 | locus YMR058W, strain fet3, active compounds read low 0.976 | locus YMR125W, strain sto1, active compounds read low 0.974 | locus YMR129W, active compounds read low 0.989 | locus YMR205C, strain PFK2, active compounds read low 0.997 | locus YMR231W, strain pep5, active compounds read low 1.01 | locus YNL071W, strain lat1, active compounds read low 1 | locus YNL209W, strain ssb2, active compounds read low 0.984 | locus YNL248C, strain rpa49, active compounds read low 0.969 | locus YNL322C, strain KRE1 (second series), active compounds read low 1.01 | locus YNR049C, strain mso1, active compounds read low 0.984 | locus YOR001W, strain rrp6, active compounds read low 0.998 | locus YOR070C, strain gyp1, active compounds read low 0.99 | locus YOR080W, strain dia2, active compounds read low 0.984 | locus YOR083W, strain WHI5, active compounds read low 0.993 | locus YOR106W, strain vam3, active compounds read low 0.955 | locus YOR265W, strain rbl2, active compounds read low 0.983 | locus YOR270C, strain vph1, active compounds read low 1.01 | locus YOR290C, strain snf2, active compounds read low 0.955 | locus YPL051W, strain arl3, active compounds read low 0.981 | locus YPL078C, strain atp4, active compounds read low 0.991 | locus YPL106C, strain sse1, active compounds read low 0.981 | locus YPL240C, strain hsp82, active compounds read low 0.99

N#CCCCCOc1ccc2c(=O)cc(-c3ccccc3)oc2c1
active: locus YPL256C, strain CLN2, active compounds read low 1.15 [resistant]
inactive: locus YAR019C, strain CDC15, active compounds read low 0.99 | locus YBL105C, strain PKC1, active compounds read low 0.978 | locus YBR135W, strain CKS1, active compounds read low 0.977 | locus YBR136W, strain MEC1, active compounds read low 0.977 | locus YBR160W, strain CDC28, active compounds read low 0.977 | locus YDL017W, strain CDC7, active compounds read low 0.988 | locus YDL028C, strain MPS1, active compounds read low 0.981 | locus YDL101C, strain DUN1, active compounds read low 0.972 | locus YDL108W, strain KIN28, active compounds read low 0.977 | locus YDL132W, strain cdc53, active compounds read low 0.971 | locus YDL214C, strain PRR2, active compounds read low 0.946 | locus YDR052C, strain DBF4, active compounds read low 0.989 | locus YDR054C, strain cdc34, active compounds read low 0.988 | locus YDR226W, strain ADK1, active compounds read low 0.977 | locus YDR477W, strain SNF1, active compounds read low 0.959 | locus YER123W, strain YCK3, active compounds read low 0.954 | locus YER133W, strain GLC7, active compounds read low 0.972 | locus YFL009W, strain cdc4, active compounds read low 0.979 | locus YFL029C, strain CAK1, active compounds read low 0.989 | locus YFR003C, strain YPI1, active compounds read low 0.981 | locus YFR019W, strain FAB1, active compounds read low 0.961 | locus YFR028C, strain CDC14, active compounds read low 0.974 | locus YGR040W, strain KSS1, active compounds read low 0.94 | locus YGR052W, strain FMP48, active compounds read low 0.972 | locus YGR092W, strain DBF2, active compounds read low 0.938 | locus YHR030C, strain SLT2, active compounds read low 1.08 | locus YHR079C, strain IRE1, active compounds read low 1.08 | locus YHR082C, strain KSP1, active compounds read low 1.07 | locus YHR205W, strain SCH9, active compounds read low 0.976 | locus YIL147C, strain SLN1, active compounds read low 0.974 | locus YJL095W, strain BCK1, active compounds read low 0.933 | locus YJL128C, strain PBS2, active compounds read low 0.938 | locus YJL157C, strain FAR1, active compounds read low 0.971 | locus YJR016C, strain ILV3, active compounds read low 0.967 | locus YJR066W, strain TOR1 (second series), active compounds read low 0.914 | locus YJR066W, strain TOR1, active compounds read low 1.04 | locus YKL048C, strain ELM1, active compounds read low 0.966 | locus YKL067W, strain YNK1, active compounds read low 0.956 | locus YKL101W, strain HSL1, active compounds read low 0.936 | locus YKL193C, strain SDS22, active compounds read low 0.969 | locus YKL203C, strain TOR2, active compounds read low 1.01 | locus YLR113W, strain HOG1, active compounds read low 0.955 | locus YLR133W, strain CKI1, active compounds read low 0.965 | locus YLR403W, strain SFP1, active compounds read low 0.921 | locus YML070W, strain DAK1, active compounds read low 0.956 | locus YMR001C, strain CDC5, active compounds read low 0.978 | locus YMR205C, strain PFK2 (second series), active compounds read low 0.967 | locus YMR277W, strain FCP1, active compounds read low 0.976 | locus YNL006W, strain LST8, active compounds read low 0.987 | locus YNL020C, strain ARK1, active compounds read low 0.956 | locus YNL161W, strain CBK1, active compounds read low 0.98 | locus YNL183C, strain NPR1, active compounds read low 1.02 | locus YNL207W, strain RIO2, active compounds read low 0.965 | locus YNL222W, strain SSU72, active compounds read low 0.982 | locus YNL307C, strain MCK1 (second series), active compounds read low 0.927 | locus YOL078W, strain AVO1, active compounds read low 0.972 | locus YOL136C, strain PFK27, active compounds read low 0.919 | locus YOR061W, strain CKA2, active compounds read low 0.961 | locus YOR119C, strain RIO1, active compounds read low 1.01 | locus YOR231W, strain MKK1, active compounds read low 0.964 | locus YOR329C, strain SCD5, active compounds read low 0.984 | locus YPL031C, strain PHO85, active compounds read low 0.968 | locus YPL153C, strain RAD53, active compounds read low 0.953 | locus YPL204W, strain HRR25, active compounds read low 0.943 | locus YPL209C, strain IPL1, active compounds read low 0.982 | locus YPR025C, strain CCL1, active compounds read low 0.982 | locus YPR106W, strain ISR1, active compounds read low 0.983 | locus YPR111W, strain DBF20, active compounds read low 0.961 | strain NNK1, active compounds read low 0.975 | strain TSCII, active compounds read low 0.976
